Assay results taken from PubChem BioAssay (NCATS).
Results filed as inconclusive are left out. Entries that show only a call come without a potency. Unmarked numbers belong to inactive results. Calls of active or inactive are those of the source. The call rests on the fitted dose curve; in most records, active means well fitted curve in the direction sought with a large enough effect; inconclusive means small, poorly fitted or top-dose-only effect, or another doubt; inactive means no such curve, though single readings can be large; an effect the other way counts as inactive or inconclusive.

Assays:
[1] = qHTS for Inhibitors of the Aldehyde Dehydrogenase Family (ALDH1A2, ALDH1A3, ALDH2, ALDH3A1) (AID 2061307); further: nearly all actives have a fitted effect of over 50% in size; on potency: test system not described further here; potency means the concentration at half of the fitted maximal effect
[2] = molecular target: Aldehyde dehydrogenase, mitochondrial (Homo sapiens) (UniProt P05091); test: qHTS for Inhibitors of the Aldehyde Dehydrogenase Family (ALDH2) Primary screen (AID 2061308); further: nearly all actives have a fitted effect of over 55% in size; further: potency means the concentration at half of the fitted maximal effect
[3] = molecular target: Retinaldehyde dehydrogenase 3 (Homo sapiens) (UniProt P47895); test: qHTS for Inhibitors of the Aldehyde Dehydrogenase Family (ALDH1A3) Confirmatory screens (AID 2061311); further: nearly all actives have a fitted effect of over 60% in size; further: potency means the concentration at half of the fitted maximal effect
[4] = molecular target: Retinal dehydrogenase 2 (Homo sapiens) (UniProt O94788); test: qHTS for Inhibitors of the Aldehyde Dehydrogenase Family (ALDH1A2) Confirmation screens (AID 2061314); further: nearly all actives have a fitted effect of over 65% in size; further: potency means the concentration at half of the fitted maximal effect
[5] = molecular target: Retinaldehyde dehydrogenase 3 (Homo sapiens) (UniProt P47895); test: qHTS for Inhibitors of the Aldehyde Dehydrogenase Family (ALDH1A3) Primary screen (AID 2061315)
[6] = molecular target: Aldehyde dehydrogenase 1A1 (Homo sapiens) (UniProt P00352); test: qHTS for Inhibitors of the Aldehyde Dehydrogenase Family (ALDH1A1) Confirmatory screens (AID 2061316); further: nearly all actives have a fitted effect of over 65% in size; further: potency means the concentration at half of the fitted maximal effect

Row | Structure (SMILES) | Potency [1] | Potency [2] | Potency [3] | Potency [4] | Potency [5] | Potency [6]
1 | Cc1ccc(OCCn2c(CCNC(=O)c3cccc(C(F)(F)F)c3)nc3ccccc32)cc1 | inactive | inactive | inactive | inactive | inactive | inactive
2 | COc1ccc(C2Nc3ccccc3C(=O)N2Cc2ccccc2C)cc1COc1ccc(NC(C)=O)cc1 (centres undefined) | 1.79 µM (active) | inactive | 17.9 µM (active) | 17.9 µM (active) | inactive | 25.2 µM (active)
3 | COc1ccccc1-c1nc(-c2ccc(C(=O)O)cc2)no1 | 2.14 µM (active) | inactive | 1.13 µM (active) | inactive |  | inactive
4 | O=C(Nc1ccc(N2CCOCC2)nc1)c1cccs1 | 25.1 µM (active) | inactive | 22.5 µM (active) | 22.5 µM (active) | inactive | 12.7 µM (active)
5 | Cc1ccc(S(=O)(=O)Nc2cc(F)ccc2C(=O)Nc2nc(-c3ccccc3)cs2)cc1 | 0.224 µM (active) | inactive | inactive | 5.04 µM (active) | inactive | 
6 | NC(=O)C1CCN(c2ncc(-c3ccc4c(c3)OCO4)s2)CC1 | 5.04 µM (active) | inactive | 17.8 µM (active) | inactive |  | 12.7 µM (active)
7 | Oc1ccc(COC2CCN(Cc3ccccc3)C2)c2cccnc12 (centres undefined) | inactive | inactive | 12.7 µM (active) | inactive | inactive | 
8 | c1ccc(-n2cc(-c3nnc4n3CCCCC4)cn2)cc1 | inactive | inactive | 14.2 µM (active) | 12.7 µM (active) | inactive | inactive
9 | O=C1Nc2c(Cl)cccc2/C1=C\c1cc(Cl)c(O)c(Cl)c1 | 1.79 µM (active) | inactive | inactive | 25.2 µM (active) | inactive | 7.12 µM (active)
10 | O=C(Nc1cccc2nn(-c3ccc(F)cc3)cc12)c1ccccn1 | inactive | inactive | inactive | inactive | inactive | 28.3 µM (active)
11 | COc1ccc(-n2c(C)c(C(C)=O)c3cc(O)ccc32)cc1 | inactive | inactive | inactive | inactive | inactive | inactive
12 | Oc1ccc(CNc2cc(C(F)(F)F)ccn2)c2cccnc12 | 20.1 µM (active) | inactive | 5.65 µM (active) | 7.12 µM (active) |  | 11.3 µM (active)
13 | CN(C)c1cccc(-c2cnc(N3CCC(C(N)=O)CC3)s2)c1 | 8.96 µM (active) | inactive | 15.9 µM (active) | inactive |  | 10.1 µM (active)
14 | Cc1[nH]cnc1C[C@H]1CCc2c(C)c3ccccc3n2C1=O | 8.96 µM (active) | inactive | 3.18 µM (active) | 11.3 µM (active) | inactive | 
15 | Cc1cc(C)nc(NC(=S)N2CCN(c3cc4ccccc4cn3)CC2)c1 | inactive | inactive | 6.34 µM (active) | 15.9 µM (active) |  | 5.04 µM (active)
16 | COc1ccc(C2Nc3ccccc3C(=O)N2Cc2cccc3ccccc23)cc1COc1ccc(NC(C)=O)cc1 (centres undefined) | 3.55 µM (active) | inactive | 12.6 µM (active) | 22.5 µM (active) | inactive | 4 µM (active)
17 | O=S(=O)(NN1CCOCC1)c1ccc(Br)cc1 | 22.5 µM (active) | inactive | inactive | 11.3 µM (active) | inactive | 3.57 µM (active)
18 | Cc1ccsc1CN(C)c1ncnc2ccc(-c3ccoc3)cc12 | inactive | inactive | 22.5 µM (active) | 11.3 µM (active) | inactive | 
19 | O=C(NCc1ccccc1)C1CCN(c2nc(-c3ccc(Br)cc3)cs2)CC1 | 7.08 µM (active) | inactive | inactive | inactive | inactive | 
20 | O=C1Nc2ccccc2/C1=C/c1cccc(C(=O)O)c1 | 2.24 µM (active) | inactive | 4 µM (active) |  |  | inactive
21 | COc1ccc(C2Nc3ccccc3C(=O)N2Cc2ccc(-c3ccccc3)cc2)cc1COc1ccc(NC(C)=O)cc1 (centres undefined) | 1.79 µM (active) | inactive | 11.2 µM (active) |  | inactive | 
22 | Nc1ccccc1OC1=NS(=O)(=O)c2ccccc21 | inactive | 2.51 µM (active) |  | inactive | inactive | 
23 | C=C1[C@@H](OC(C)=O)CC[C@@]2(C)[C@@H](OC(C)=O)[C@H](OC(C)=O)C3=C(C)C[C@H](OC(=O)C(C)CC)[C@@H]([C@@H](OC(C)=O)[C@H]12)C3(C)C (some centres undefined) | inactive | 2.51 µM (active) | inactive |  | inactive | inactive
24 | Cc1ccc(CN(C)c2ncnc3ccc(-c4ccc(C#N)n4C)cc23)o1 | 3.16 µM (active) | inactive | 22.4 µM (active) |  | inactive | 12.7 µM (active)
25 | CN(C)CCCNC(=O)c1ccc(-c2cnc3c(O)cccc3c2)cc1 | inactive | inactive |  | inactive | inactive | 
26 | CC(C)(Nc1nc(-c2ccccc2C(F)(F)F)nc2ccccc12)c1ccc(-c2cccc(C(F)(F)F)c2)cc1 | inactive | inactive | inactive |  | inactive | 
27 | CN(C)[C@H]1CCN(c2cccc(Nc3nn4c(=O)c5ccccc5nc4s3)c2)C1 | inactive | inactive | 3.18 µM (active) |  | inactive | 5.04 µM (active)
